# In ChEMBL document CHEMBL4513145, “CO-ADD screening of Biotechnology Research Centre (C.R.B.t) (Algeria) compounds”:
# Several values for one entry are separate records, joined by “and”; a condition that tells them apart may be missing. Equal entries are not always repeated. Measured potencies and affinities stand elsewhere.
# Experiments:
# [1] = tested on: Klebsiella pneumoniae; details: Concentration 32 ug.mL-1, ASSAY_TEST Inhibition of Bacterial Growth, detection method Absorption (OD600), MEDIA CAMHB, plate type 384well, NBS, CORNING #3640, time 18 hr
# [2] = tested on: Candida albicans; details: 32 ug/mL
# [3] = tested on: Cryptococcus neoformans; details: Concentration 32 ug.mL-1, ASSAY_TEST Inhibition of Fungal Growth, detection method Resazurin, Absorption (OD600-OD570), plate type 384well, NBS, CORNING #3640
smiles,measurement,setting,value
O=C(OCc1ccccc1)N1CC(Cc2ccccc2)C(O)O1 (configuration not stated),Inhibition,[1],0%
same,Inhibition,[2],12.9%
same,Inhibition,[3],9.21%
CC1CN(S(=O)(=O)c2ccc([N+](=O)[O-])cc2)N(C(=O)OC(C)(C)C)C1=O (configuration not stated),Inhibition,[1]; 32 ug/mL,7.28% and 7.49% and 8.98%
same,Inhibition,[3]; 32 ug/mL,-7.3% and -1.18% and -10.38%
CCCCCCCC1CN(S(=O)(=O)c2ccc(C)cc2)N(S(=O)(=O)c2ccc(C)cc2)C1O (configuration not stated),Inhibition,[1],2.03%
same,Inhibition,[2],8.32%
same,Inhibition,[3],-3.29%
O=C1ON(C(=O)OCc2ccccc2)CC1Cc1ccccc1 (configuration not stated),Inhibition,[1]; 32 ug/mL,2.56% and 10.07%
same,Inhibition,[2],4.94% and 2.48%
same,Inhibition,[3]; 32 ug/mL,7.64% and 2.52%
CC1CN(C(=O)OCc2ccccc2)OC1=O (configuration not stated),Inhibition,[1]; 32 ug/mL,1.37% and 8.3% and 6.85%
CC1CN(C(=O)OCc2ccccc2)OC1O (configuration not stated),Inhibition,[1],4.15%
same,Inhibition,[2],2.95%
same,Inhibition,[3],-0.06%
Cc1ccc(S(=O)(=O)N2CC(Cc3ccccc3)C(=O)N2S(=O)(=O)c2ccc(C)cc2)cc1 (configuration not stated),Inhibition,[1]; 32 ug/mL,-3.35% and -1.6%
same,Inhibition,[3]; 32 ug/mL,-1.01% and -2.47%
